Experimental findings from ChEMBL document CHEMBL1961873, “Compounds: GSK PKIS; Assays: Nanosyn kinase panel” (2012) are described below.

In test [1] the target is T1, Serine/threonine-protein kinase D2 (Homo sapiens) (UniProt Q9BZL6).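 Also: mean value of PRKD2 inhibition, from the GSK PKIS screening panel.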
T1 sequence (whole entry): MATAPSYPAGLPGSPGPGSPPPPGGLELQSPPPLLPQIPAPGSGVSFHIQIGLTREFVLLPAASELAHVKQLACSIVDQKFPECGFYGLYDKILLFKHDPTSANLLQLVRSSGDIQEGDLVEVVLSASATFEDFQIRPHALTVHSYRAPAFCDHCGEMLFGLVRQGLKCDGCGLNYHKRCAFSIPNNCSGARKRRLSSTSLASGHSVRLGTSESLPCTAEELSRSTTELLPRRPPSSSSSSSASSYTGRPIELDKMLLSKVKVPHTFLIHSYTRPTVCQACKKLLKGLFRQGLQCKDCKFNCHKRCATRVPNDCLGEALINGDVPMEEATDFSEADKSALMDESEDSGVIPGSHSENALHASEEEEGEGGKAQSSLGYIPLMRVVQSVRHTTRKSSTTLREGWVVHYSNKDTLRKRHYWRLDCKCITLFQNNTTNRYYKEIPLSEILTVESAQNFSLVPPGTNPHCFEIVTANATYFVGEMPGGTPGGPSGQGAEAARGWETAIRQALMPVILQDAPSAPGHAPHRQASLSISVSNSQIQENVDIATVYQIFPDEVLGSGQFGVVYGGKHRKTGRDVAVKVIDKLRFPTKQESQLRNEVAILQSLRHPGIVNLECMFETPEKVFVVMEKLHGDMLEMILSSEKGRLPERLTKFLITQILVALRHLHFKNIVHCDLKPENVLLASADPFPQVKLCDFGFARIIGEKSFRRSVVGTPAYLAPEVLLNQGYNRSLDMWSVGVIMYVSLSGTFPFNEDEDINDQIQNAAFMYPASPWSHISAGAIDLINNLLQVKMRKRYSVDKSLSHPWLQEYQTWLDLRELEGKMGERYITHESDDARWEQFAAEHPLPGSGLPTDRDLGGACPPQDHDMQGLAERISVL
As to conditions: at 1 µM.

For test [2], the target named is T2, Serine/threonine-protein kinase D3 (Homo sapiens) (UniProt O94806).
T2 sequence (whole entry): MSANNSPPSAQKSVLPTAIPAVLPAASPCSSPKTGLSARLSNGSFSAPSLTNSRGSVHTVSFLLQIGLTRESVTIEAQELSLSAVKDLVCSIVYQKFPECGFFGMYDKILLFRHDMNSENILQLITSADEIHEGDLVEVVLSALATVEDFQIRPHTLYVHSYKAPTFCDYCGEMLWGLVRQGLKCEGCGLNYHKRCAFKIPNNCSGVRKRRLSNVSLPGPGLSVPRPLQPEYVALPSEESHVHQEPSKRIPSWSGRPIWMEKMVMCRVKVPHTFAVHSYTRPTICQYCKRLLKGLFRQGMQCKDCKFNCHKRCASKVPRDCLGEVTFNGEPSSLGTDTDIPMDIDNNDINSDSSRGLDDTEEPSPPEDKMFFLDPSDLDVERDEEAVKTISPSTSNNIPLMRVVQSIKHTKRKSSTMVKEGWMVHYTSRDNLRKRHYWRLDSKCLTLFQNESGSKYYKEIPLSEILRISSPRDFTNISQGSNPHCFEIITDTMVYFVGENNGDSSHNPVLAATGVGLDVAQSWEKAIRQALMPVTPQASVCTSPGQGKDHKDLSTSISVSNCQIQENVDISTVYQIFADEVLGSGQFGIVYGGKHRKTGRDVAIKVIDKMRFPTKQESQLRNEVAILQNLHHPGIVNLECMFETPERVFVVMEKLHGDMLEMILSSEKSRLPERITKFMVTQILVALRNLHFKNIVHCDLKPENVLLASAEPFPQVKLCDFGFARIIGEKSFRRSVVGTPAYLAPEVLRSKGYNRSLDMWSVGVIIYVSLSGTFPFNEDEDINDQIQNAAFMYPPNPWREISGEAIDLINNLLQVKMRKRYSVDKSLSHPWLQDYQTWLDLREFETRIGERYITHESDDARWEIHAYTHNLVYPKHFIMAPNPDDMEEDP
As to conditions: at 0.1 µM.

The target in test [3] is T2, Serine/threonine-protein kinase D3 (Homo sapiens). The note with it: at 1 µM.
Test [4] addresses T3, cGMP-dependent protein kinase 1 (Homo sapiens) (UniProt Q13976).
T3 sequence (whole entry): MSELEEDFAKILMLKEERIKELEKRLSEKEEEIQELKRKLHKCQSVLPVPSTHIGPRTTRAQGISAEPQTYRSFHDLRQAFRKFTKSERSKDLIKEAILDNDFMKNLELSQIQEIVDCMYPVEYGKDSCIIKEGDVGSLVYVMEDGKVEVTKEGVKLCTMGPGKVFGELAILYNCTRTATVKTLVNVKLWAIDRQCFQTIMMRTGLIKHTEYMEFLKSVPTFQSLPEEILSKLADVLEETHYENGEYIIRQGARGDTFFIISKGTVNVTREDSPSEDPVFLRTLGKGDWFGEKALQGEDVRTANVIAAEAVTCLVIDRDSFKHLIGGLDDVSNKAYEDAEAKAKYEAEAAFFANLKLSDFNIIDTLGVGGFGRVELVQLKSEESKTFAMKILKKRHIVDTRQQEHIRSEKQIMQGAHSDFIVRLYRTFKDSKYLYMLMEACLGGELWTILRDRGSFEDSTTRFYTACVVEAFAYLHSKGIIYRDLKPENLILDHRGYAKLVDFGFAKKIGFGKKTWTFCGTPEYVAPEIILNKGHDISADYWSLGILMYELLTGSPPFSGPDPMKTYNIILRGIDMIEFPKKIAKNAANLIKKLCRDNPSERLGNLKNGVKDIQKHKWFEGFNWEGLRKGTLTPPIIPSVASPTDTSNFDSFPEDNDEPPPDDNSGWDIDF
The note with it: at 0.1 µM.

The target of test [5] is T3, cGMP-dependent protein kinase 1 (Homo sapiens). The note with it: at 1 µM.
Test [6] addresses T4, cGMP-dependent protein kinase 2 (Homo sapiens) (UniProt Q13237).
T4 sequence (whole entry): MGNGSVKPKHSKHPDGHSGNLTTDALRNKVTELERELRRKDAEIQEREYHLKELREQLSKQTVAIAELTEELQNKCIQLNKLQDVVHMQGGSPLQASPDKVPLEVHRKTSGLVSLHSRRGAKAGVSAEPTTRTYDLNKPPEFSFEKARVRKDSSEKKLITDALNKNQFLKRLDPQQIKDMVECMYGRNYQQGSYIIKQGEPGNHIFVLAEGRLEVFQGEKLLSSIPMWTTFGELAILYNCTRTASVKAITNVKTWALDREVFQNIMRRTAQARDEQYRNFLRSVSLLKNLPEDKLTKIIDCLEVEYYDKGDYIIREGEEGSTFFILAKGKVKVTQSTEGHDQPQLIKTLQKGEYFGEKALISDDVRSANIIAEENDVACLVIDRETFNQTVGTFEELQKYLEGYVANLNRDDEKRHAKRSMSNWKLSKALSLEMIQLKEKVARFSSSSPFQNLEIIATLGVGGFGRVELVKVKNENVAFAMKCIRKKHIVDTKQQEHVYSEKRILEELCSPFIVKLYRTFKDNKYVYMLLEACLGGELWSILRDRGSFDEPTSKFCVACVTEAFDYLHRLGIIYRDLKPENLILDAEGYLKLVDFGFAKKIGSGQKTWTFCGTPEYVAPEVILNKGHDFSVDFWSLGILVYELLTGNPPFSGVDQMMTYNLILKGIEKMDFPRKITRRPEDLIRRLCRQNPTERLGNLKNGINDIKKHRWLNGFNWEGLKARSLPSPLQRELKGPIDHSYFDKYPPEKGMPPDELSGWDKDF
As to conditions: at 0.1 µM.

The target in test [7] is T4, cGMP-dependent protein kinase 2 (Homo sapiens). As to conditions: at 1 µM.
Test [8] addresses T5, cAMP-dependent protein kinase catalytic subunit PRKX (Homo sapiens) (UniProt P51817).
T5 sequence (whole entry): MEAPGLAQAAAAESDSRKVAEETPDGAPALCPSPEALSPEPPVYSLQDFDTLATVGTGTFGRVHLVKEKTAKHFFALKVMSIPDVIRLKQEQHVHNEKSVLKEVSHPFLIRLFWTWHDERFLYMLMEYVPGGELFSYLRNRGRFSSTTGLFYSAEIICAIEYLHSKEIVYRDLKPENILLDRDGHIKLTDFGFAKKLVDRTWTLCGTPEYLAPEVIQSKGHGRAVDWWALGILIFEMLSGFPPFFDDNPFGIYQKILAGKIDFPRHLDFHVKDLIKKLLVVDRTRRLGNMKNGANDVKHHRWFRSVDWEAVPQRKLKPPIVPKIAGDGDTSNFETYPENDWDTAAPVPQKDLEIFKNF
The note with it: at 0.1 µM.

The target in test [9] is T5, cAMP-dependent protein kinase catalytic subunit PRKX (Homo sapiens). As to conditions: at 1 µM.
In test [10] the target is Rho-associated protein kinase 1 (Homo sapiens) (UniProt Q13464). As to conditions: at 0.1 µM.
Rho-associated protein kinase 1 (Homo sapiens), sequence (Q13464 2-1354 limits assumed): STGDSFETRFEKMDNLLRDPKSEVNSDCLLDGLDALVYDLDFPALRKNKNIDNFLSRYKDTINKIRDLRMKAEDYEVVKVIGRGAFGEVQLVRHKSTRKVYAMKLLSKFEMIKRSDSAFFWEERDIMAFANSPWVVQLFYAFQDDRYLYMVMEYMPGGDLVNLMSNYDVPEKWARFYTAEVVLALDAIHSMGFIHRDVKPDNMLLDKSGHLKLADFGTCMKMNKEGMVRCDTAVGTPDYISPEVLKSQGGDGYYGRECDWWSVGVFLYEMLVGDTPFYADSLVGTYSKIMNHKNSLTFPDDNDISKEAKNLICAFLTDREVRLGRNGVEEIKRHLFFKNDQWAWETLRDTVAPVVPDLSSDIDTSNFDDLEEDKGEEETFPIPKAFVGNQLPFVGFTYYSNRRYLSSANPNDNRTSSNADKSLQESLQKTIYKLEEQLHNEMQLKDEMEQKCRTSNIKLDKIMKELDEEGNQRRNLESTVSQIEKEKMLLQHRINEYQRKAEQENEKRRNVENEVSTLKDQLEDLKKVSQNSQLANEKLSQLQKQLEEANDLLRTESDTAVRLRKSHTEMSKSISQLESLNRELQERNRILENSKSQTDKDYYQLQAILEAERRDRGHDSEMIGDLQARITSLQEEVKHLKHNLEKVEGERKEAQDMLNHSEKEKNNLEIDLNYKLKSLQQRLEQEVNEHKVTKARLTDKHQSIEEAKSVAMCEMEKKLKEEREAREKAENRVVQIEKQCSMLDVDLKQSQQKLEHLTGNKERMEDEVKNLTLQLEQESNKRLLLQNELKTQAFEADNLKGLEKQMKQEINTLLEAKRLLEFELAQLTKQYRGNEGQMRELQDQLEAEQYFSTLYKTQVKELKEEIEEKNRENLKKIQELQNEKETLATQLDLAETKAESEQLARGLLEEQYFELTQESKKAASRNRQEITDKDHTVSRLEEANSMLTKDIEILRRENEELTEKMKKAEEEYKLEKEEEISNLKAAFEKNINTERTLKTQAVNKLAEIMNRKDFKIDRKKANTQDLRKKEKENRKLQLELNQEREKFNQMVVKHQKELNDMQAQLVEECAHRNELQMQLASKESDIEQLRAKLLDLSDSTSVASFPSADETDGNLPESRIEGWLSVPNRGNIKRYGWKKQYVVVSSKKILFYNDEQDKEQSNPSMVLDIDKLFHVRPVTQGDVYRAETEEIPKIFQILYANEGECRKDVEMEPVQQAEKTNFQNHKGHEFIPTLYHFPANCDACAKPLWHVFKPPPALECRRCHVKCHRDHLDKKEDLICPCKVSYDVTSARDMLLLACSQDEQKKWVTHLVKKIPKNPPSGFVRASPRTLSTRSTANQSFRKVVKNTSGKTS
Test [11] has the same target. As to conditions: at 1 µM.
Test [12] addresses Rho-associated protein kinase 2 (Homo sapiens) (UniProt O75116). The note with it: at 0.1 µM.
Test [13] shares this target. As to conditions: at 1 µM.
Test [14] addresses Ribosomal protein S6 kinase alpha-1 (Homo sapiens) (UniProt Q15418). The note with it: at 0.1 µM.
For test [15] the target is unchanged. As to conditions: at 1 µM.
Test [16] deals with Ribosomal protein S6 kinase alpha-3 (Homo sapiens) (UniProt P51812). As to conditions: at 0.1 µM.
Ribosomal protein S6 kinase alpha-3 (Homo sapiens), sequence (P51812 whole entry): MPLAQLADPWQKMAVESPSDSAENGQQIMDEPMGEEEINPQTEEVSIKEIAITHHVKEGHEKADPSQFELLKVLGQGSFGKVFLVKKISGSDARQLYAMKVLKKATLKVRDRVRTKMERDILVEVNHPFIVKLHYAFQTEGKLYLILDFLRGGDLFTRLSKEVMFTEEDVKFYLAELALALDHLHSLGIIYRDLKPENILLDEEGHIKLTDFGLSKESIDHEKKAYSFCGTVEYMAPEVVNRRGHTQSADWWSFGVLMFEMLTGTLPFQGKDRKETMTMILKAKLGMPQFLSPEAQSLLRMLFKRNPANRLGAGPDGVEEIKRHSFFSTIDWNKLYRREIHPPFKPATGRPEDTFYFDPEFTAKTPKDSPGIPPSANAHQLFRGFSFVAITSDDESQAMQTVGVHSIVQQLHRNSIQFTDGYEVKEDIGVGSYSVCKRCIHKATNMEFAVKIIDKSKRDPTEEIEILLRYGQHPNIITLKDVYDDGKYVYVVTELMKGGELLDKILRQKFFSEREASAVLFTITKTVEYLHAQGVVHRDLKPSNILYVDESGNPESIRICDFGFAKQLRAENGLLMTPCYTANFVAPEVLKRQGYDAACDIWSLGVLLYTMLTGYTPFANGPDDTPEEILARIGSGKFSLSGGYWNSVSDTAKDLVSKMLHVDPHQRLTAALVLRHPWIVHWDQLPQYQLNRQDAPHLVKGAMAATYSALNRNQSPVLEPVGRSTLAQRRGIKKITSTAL
Test [17] shares this target. The note with it: at 1 µM.
Test [18] deals with Ribosomal protein S6 kinase alpha-2 (Homo sapiens) (UniProt Q15349). The note with it: at 0.1 µM.
Ribosomal protein S6 kinase alpha-2 (Homo sapiens), sequence (Q15349 whole entry): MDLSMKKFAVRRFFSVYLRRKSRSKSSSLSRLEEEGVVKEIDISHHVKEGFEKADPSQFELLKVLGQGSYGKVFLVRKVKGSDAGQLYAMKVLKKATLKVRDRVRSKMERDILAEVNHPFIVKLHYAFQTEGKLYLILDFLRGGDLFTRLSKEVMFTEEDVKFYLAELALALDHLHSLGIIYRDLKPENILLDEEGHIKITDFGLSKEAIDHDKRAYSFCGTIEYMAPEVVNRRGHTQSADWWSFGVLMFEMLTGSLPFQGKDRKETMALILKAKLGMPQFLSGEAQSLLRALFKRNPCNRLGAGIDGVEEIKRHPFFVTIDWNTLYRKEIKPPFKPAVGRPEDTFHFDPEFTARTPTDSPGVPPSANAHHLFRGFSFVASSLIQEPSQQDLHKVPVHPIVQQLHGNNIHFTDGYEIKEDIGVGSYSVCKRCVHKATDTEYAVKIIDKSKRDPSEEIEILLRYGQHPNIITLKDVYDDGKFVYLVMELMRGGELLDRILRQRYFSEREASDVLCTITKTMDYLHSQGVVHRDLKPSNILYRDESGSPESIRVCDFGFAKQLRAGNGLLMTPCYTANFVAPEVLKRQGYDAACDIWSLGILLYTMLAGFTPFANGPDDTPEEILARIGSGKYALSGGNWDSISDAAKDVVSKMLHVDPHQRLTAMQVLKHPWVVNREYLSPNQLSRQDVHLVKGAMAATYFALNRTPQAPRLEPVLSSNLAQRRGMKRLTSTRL
For test [19] the target is unchanged. As to conditions: at 1 µM.
Test [20] concerns the target Ribosomal protein S6 kinase alpha-6 (Homo sapiens) (UniProt Q9UK32). As to conditions: at 0.1 µM.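 Also: reported value is the mean inhibition of RSK4, from the GSK PKIS kinase inhibitor screen.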

Ribosomal protein S6 kinase alpha-1 (Homo sapiens), sequence (Q15418 whole entry): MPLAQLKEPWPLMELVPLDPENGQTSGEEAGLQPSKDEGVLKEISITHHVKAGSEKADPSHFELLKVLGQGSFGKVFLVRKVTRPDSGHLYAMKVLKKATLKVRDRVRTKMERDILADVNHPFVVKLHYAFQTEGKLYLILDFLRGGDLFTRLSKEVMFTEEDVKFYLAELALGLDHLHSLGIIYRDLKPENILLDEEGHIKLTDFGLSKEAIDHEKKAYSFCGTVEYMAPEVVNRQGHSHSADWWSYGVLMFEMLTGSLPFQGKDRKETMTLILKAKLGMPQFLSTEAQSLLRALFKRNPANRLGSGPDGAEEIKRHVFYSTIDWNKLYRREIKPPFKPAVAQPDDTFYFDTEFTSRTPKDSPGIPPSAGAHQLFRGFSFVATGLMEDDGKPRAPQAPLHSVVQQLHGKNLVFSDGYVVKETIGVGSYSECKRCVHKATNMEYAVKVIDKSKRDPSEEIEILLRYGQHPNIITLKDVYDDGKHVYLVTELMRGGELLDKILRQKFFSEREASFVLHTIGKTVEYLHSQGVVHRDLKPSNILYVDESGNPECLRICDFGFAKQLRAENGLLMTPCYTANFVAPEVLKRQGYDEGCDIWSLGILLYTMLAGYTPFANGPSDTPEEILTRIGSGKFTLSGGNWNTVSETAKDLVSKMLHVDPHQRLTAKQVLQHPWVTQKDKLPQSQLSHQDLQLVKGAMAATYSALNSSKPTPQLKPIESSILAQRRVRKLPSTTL
Ribosomal protein S6 kinase alpha-6 (Homo sapiens), sequence (Q9UK32 whole entry): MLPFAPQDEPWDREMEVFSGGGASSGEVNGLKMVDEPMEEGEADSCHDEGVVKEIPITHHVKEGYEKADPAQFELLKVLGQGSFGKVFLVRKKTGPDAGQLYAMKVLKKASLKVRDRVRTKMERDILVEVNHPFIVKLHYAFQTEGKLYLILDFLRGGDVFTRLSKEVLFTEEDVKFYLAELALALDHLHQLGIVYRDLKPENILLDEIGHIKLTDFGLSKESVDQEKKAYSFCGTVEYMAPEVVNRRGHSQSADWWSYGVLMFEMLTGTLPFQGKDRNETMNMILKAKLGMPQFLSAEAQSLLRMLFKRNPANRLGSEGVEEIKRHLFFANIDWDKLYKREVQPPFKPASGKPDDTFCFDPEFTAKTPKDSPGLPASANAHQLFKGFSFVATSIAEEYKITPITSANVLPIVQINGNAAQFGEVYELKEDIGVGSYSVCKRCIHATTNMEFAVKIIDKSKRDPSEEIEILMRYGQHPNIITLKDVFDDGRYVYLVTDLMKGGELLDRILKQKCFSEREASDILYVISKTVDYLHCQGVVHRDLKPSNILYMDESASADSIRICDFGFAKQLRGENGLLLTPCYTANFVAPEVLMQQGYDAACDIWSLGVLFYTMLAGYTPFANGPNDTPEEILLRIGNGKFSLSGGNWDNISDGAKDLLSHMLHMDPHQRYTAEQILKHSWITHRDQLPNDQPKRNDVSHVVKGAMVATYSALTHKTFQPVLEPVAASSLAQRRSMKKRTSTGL

Usually inhibition stands for the drop in the measured response relative to a control, in per cent. As to `NS(=O)(=O)c1cccc(-c2cc3ccncc3cc2OCc2ccccc2)c1`, the inhibition in test [1] worked out at 5.47%; in test [2], 6.19%; in test [3] it was 6.3%; in [4], 3.6%; in test [5], 4.53%; in [6], 2.72%. Besides, the inhibition is 5.57% in test [7]; 1.93% in [8]; 0.54% in [9]; 0.94% in test [10]; 2.75% in test [11]; 2.25% in [12]. Also, the inhibition in [13] worked out at 2.26%; in test [14] it was 1.02%; in test [15] it was 2.9%; in test [16], 0.82%; in [17], 2.13%; in [18], 2.81%. The figures for the inhibition in test [19] and in test [20] were 2.38% and 2.55%, respectively.
Turning to `COc1cccc(-n2ncc3c(N/N=C/c4ccc(S(C)(=O)=O)cc4)ncnc32)c1`, the inhibition in test [1] was -2.8%; in test [2] it was -6.98%; in test [3], -2.38%; in [4], 1.11%; in test [5], 1.69%; in test [6], 1.59%. In addition, the inhibition in [7] stood at 1.79%; in [8], 1.68%; in [9], 1.61%; in test [10], 0.21%; in test [11], 1.16%; in test [12], 1.71%. In addition, the inhibition came out at 1.85% in test [13]; 1.45% in test [14]; 0.53% in [15]; 1.53% in test [16]; 0.98% in [17]; 1.87% in test [18]. Moreover, the inhibition in test [19] is 4.48%; in [20], 0.99%.
Turning to `Nc1nccc(-c2c(-c3ccc(F)cc3)nn3cc(C(F)(F)F)ccc23)n1`, the inhibition in test [1] is 3.04%; in test [2], 0.99%; in test [3] it was 3.75%; in test [4], -0.61%; in [5], -0.49%; in test [6], -0.17%. In addition, the inhibition in [7] is -0.08%; in test [8] it was 0.72%; in [9], -0.61%; in test [10], -0.4%; in test [11] it was -0.27%; in test [12] it was -1.57%. For the same compound, the inhibition in test [13] was 0.18%; in test [14], 0.48%; in test [15], 0.53%; in test [16] it was -0.83%; in test [17], -1.02%; in [18] it was 0.95%. For the same compound, the results for the inhibition in [19] and in test [20] were 0.63% and -1.83%, respectively.
